Data published in PubChem BioAssay (NCI).
The panel holds about 83,000 compounds, 20% with a hit somewhere; the sample as a whole holds those more often.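 Assay: single dose, 48 h. Readout: percent growth (0 = no net growth; negative = cell death). Active: <10.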 Values without a mark were called inactive. Active and inactive are the calls of the source.

Each molecule was assayed on CCRF-CEM leukemia (assay: NCI-60 one-dose screen, 48 h (100 = growth as untreated, 0 = no growth, -100 = all killed)). Details: 10 µM unless noted.
Procedure: Growth inhibition of the CCRF-CEM human tumor cell line is measured as a screen for anti-cancer activity. Cells are grown in 96 well plates and exposed to the test compound for 48 hours. Compounds are tested at a single concentration, which is 10^-5 M for most compounds. The reported endpoint is percent growth (GI% or GIPRCNT), where numbers from 0 - 100% represent growth inhibition, and numbers from -100% - 0 represent cell death. For example, a value of 40 represents 60% growth inhibition. A value of 0 means no net growth occurred over the course of the experiment. A value of -40 indicates 40% of cells at the beginning of the experiment died by the end of the experiment. A value of -100 means all cells are dead at the end of the experiment.
NCI-60 Human Tumor Cell Lines Screen was performed using the standard one-dose NCI protocol, which is described in more detail at https://dtp.cancer.gov/discovery_development/nci-60/default.htm.
Compounds with GIPRCNT values below 10 were considered active. Activity score was based on GIPRCNT using the following formula: […]
Score is 0 for GIPRCNT values of 100 or above, 50 for GIPRCNT values of 0, and 100 for GIPRCNT values of -100.

| SMILES | growth |
| --- | --- |
| COc1ccc(C2CC(n3nnnc3-c3ccccc3)=NN2)cc1 (stereo not given) | 39.6% |
| C#CCn1cc(C=C2C(=O)NC(=S)NC2=O)c2cc(Cl)ccc21 | 0.645% (active) |
| Clc1ccc(N2N=C(c3cccc(Nc4ccncc4)c3)CC2c2ccccc2)cc1 (stereo not given) | 96.3% |
| Cc1ccc(S(=O)(=O)Nc2ccc(Cl)cc2)cc1 | 95.8% |
| COc1ccc(C(O)c2cc3c(N)c(C(=O)Nc4cccc(OC)c4)sc3nc2C)cc1 (stereo not given) | 7.53% (active) |
| COc1ccc(C(=O)c2cc3c(N)c(C(=O)Nc4ccc(Br)cc4)sc3nc2C)cc1 | 88.5% |
| CC1=CC[C@@H]2CC[C@]3(C)[C@H](CC[C@@H]4[C@@]5(C)CCCNC(C)(C)[C@@H]5CC[C@]43C)[C@H]2[C@@H]1C | 5.21% (active) |
| NC(=S)N/N=C/c1ccc(OC(=O)COc2cc(Cl)c(Cl)cc2Cl)cn1 | 40.7% |
| CC[C@H](C)[C@@H]1NC(=O)[C@H](Cc2ccc(O)cc2)N(C)C(=O)[C@H](Cc2ccccc2)NC(=O)CN(C)C(=O)[C@@H]2CCCN2C(=O)[C@@H](Cc2ccccc2)N(C)C(=O)[C@H](CC(C)C)NC1=O | -7.96% (active) |
| O=c1[nH]nc(-c2ccc(Cl)cc2)cc1Cc1cccc([N+](=O)[O-])c1 | -7.68% (active) |
| COc1ccc(-c2cnc(N)nc2-c2ccc(OC)cc2O)cc1 | 82.4% |
| CCOC(=O)c1c(C)nc2c(c1N)C(=O)C(=O)N2Cc1ccc(C(F)(F)F)cc1 | 39.4% |
| COc1cc(-c2nc3occn3c2-c2ccnc(NCCNS(=O)(=O)c3ccc(Cl)cc3)n2)ccc1F | 60.9% |
| Cc1ccc2[nH]c(=S)n(-c3ccc(S(=O)(=O)Nc4ccc(Cl)nn4)cc3)c(=O)c2c1 | 100% |
| C=C(C)[C@@H]1CC[C@]2(CO)CC[C@]3(C)[C@H](CC[C@@H]4[C@@]5(C)CCCNC(C)(C)[C@@H]5CC[C@]43C)[C@@H]12 | 12.4% |
| CC(C)(C)OC(=O)N1CCN(c2ccc(N)cc2)C(=O)C1 | 107% |
| CC(C)[N+](C)(CCOC(COc1ccccc1)COc1ccccc1)C(C)C | 87.7% |
| CN1CCN(CCCOc2ccc3ncnc(Nc4ccc(Oc5cccc(C(F)(F)F)c5)c(Cl)c4)c3c2)CC1 | -9.94% (active) |
| COc1ccc(C2CC(c3cccc(Nc4ccncc4)c3)=NN2c2cc(Cl)cc(Cl)c2)cc1 (stereo not given) | 7.35% (active) |
| COc1ccc(CNCCN2C(=O)c3ccc4c5c(ccc(c35)C2=O)C(=O)N(CCNCc2ccc(OC)cc2)C4=O)cc1 | -16.3% (active) |

| SMILES | growth |
| --- | --- |
| OC1(c2ccc(Cl)c(C(F)(F)F)c2)CCN(CCCC(c2ccc(F)cc2)c2ccc(F)cc2)CC1 | -39% (active) |
| O=C(Nc1sc2c(c1C(=O)O)CCCC2)c1cccc(C(F)(F)F)c1 | 85.3% |
| Cn1c(=O)c2[nH]c(CCCc3nc4c([nH]3)c(=O)n(C)c(=O)n4C)nc2n(C)c1=O | 124% |
| O=C(Nc1ccc(Nc2ncccn2)cc1)NC1C=c2ccccc2=CC1 (stereo not given) | 90% |
| OC(c1ccccc1)c1ccccn1 (stereo not given) | 88.7% |
| O=C(CCN1CCCC1)Nc1ccc2c(Nc3ccccc3)c3ccccc3nc2c1 | -8.84% (active) |
| COc1ccc2nc(N=Nc3c(O)ccc4ccccc34)sc2c1 | 31.3% |
| COc1ccc(Nc2nc(N)nc3c2CCc2occc2-3)cc1 | 97.3% |
| COc1ccc(/C=C/C(=O)c2ccc(OC)c(OC)c2)cc1O | 62.5% |
| COc1ccc(/C(=C\c2ccccc2)C(=O)O)cc1OC | 117% |
| [O-][n+]1ccccc1CCN(O)CCc1cccc[n+]1[O-] | 99.5% |
| COc1cc2nc(-c3ccc(C(F)(F)F)cc3)cc(OCCCN3CCCCC3)c2cc1OC | 42.4% |
| Cc1ccc(C2C3CC4CCCCC4N3[C@@]3(C(=O)Nc4cc(Cl)ccc43)C2C(=O)c2nc3ccccc3[nH]2)cc1 (stereo not given in full) | 27.8% |
| COc1cnccc1-c1nc2ccc3[nH]ncc3c2c2c1CCCC2 | 16.4% |
| c1ccc(N2N=C(c3cccc(Nc4ccncc4)c3)CC2c2ccc3c(c2)OCO3)cc1 (stereo not given) | 1.64% (active) |
| C=C(C)[C@@H]1CC[C@]2(C(=O)NCCCN(CCC#N)CCC#N)CC[C@]3(C)[C@H](CC[C@@H]4[C@@]5(C)CCC(=O)C(C)(C)[C@@H]5CC[C@]43C)[C@@H]12 | 106% |
| COc1ccc2c(c1)OC1=C(C(=O)OC1)C2c1cc(OC)c(OC)c(OC)c1 (stereo not given) | 13.8% |
| Clc1nc(Nc2ccccc2)nc(Nc2ccccc2)n1 | 91.7% |
| COc1cc2nc(-c3ccc(C(F)(F)F)cc3)cc(OCCCN3CCC(O)CC3)c2cc1OC | 34.2% |
| COc1ccc2c(Nc3ccc(NS(C)(=O)=O)cc3)c3ccccc3nc2c1 | 11% |
